About 83,000 compounds went through this panel and 20% of them were active in at least one assay; those are over-represented in the sample as a whole.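 Cells were grown in 96-well plates and exposed to the test compound at a single concentration for 48 hours; results are reported as percent growth, with values below 10 considered active.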 Active and inactive are the calls of the source.
How the values were obtained:
Test in all cases: NCI-60 one-dose screen, 48 h (100 = growth as untreated, 0 = no growth, -100 = all killed)
Settings in all cases: 10 µM unless noted
T-47D breast = test system: T-47D breast
BT-549 breast = test system: BT-549 breast
MDA-MB-435 melanoma = test system: MDA-MB-435 melanoma
SW-620 colon = test system: SW-620 colon
MCF7 breast = test system: MCF7 breast
HCT-116 colon = test system: HCT-116 colon
HCC-2998 colon = test system: HCC-2998 colon
KM12 colon = test system: KM12 colon

Measured: growth

Cc1nn(-c2ccccc2)cc1/C=N/Nc1nc(Nc2ccccc2)nc(Nc2ccc(S(N)(=O)=O)cc2)n1
inactive: T-47D breast 18.9% | BT-549 breast 21.5%
active: MDA-MB-435 melanoma -31.8% | SW-620 colon -14.3% | MCF7 breast -69.9% | HCT-116 colon -40.9% | HCC-2998 colon -17.2% | KM12 colon 9.04%

N/C(=N\c1nc2ccc([N+](=O)[O-])cc2s1)C(Cl)(Cl)Cl
inactive: T-47D breast 30.7% | BT-549 breast 93.3% | MDA-MB-435 melanoma 83.6% | SW-620 colon 70.5% | MCF7 breast 40% | HCT-116 colon 53.9% | HCC-2998 colon 74% | KM12 colon 37.6%

C#C[C@]1(O)CC[C@H]2[C@@H]3CC=C4c5sc(Nc6ccc(OC)nc6)nc5CC[C@]4(C)[C@H]3CC[C@@]21C
active: SW-620 colon -20.8% | MCF7 breast 4.25% | HCT-116 colon -48.6%
inactive: T-47D breast 21.2% | BT-549 breast 33.3% | MDA-MB-435 melanoma 48.1% | HCC-2998 colon 65.5% | KM12 colon 19.6%

O=C(CCCCCCN1CC(=O)N2[C@@H](c3cccc(Cl)c3)c3[nH]c4ccccc4c3C[C@H]2C1=O)NO
inactive: T-47D breast 19.6% | BT-549 breast 82.7% | MDA-MB-435 melanoma 31.2% | SW-620 colon 26.3% | MCF7 breast 38% | HCT-116 colon 14.8% | HCC-2998 colon 72.1% | KM12 colon 54.9%

CCN1CCN(c2cc(C(=O)Nc3nc4ccc(Oc5ccnc(C(=O)NC)c5)cc4s3)cc(C(F)(F)F)c2)CC1
inactive: T-47D breast 72% | BT-549 breast 149% | MDA-MB-435 melanoma 68.6% | SW-620 colon 77.5% | MCF7 breast 51.9% | HCT-116 colon 57.9% | HCC-2998 colon 90.3% | KM12 colon 56.9%

COc1ccc(-c2no[n+]([O-])c2Nc2ccccc2Br)cc1
inactive: T-47D breast 80% | BT-549 breast 113% | MDA-MB-435 melanoma 107% | SW-620 colon 101% | MCF7 breast 84.9% | HCT-116 colon 93.7% | HCC-2998 colon 111% | KM12 colon 101%

O=C(CCCCCCN1CC(=O)N2[C@@H](c3cccc(Br)c3)c3[nH]c4ccccc4c3C[C@H]2C1=O)NO
active: HCT-116 colon 8.35%
inactive: T-47D breast 17.2% | BT-549 breast 57.9% | MDA-MB-435 melanoma 14% | SW-620 colon 15% | MCF7 breast 21.4% | HCC-2998 colon 41.6% | KM12 colon 28.4%

O=C1C[C@@H](c2ccccc2)Oc2c(Cc3ccccc3O)c(O)c(Cc3cc(Cc4cc(Cc5ccccc5O)ccc4O)ccc3O)c(O)c21
inactive: T-47D breast 94% | BT-549 breast 104% | MDA-MB-435 melanoma 93.8% | SW-620 colon 99.3% | MCF7 breast 92.2% | HCT-116 colon 96.7% | HCC-2998 colon 106% | KM12 colon 92.8%

NC(=O)c1c(NC(=O)c2cccc(OC(F)(F)F)c2)sc2c1CCC(=O)C2
inactive: T-47D breast 28.1% | BT-549 breast 28.4% | MDA-MB-435 melanoma 64.7% | SW-620 colon 18.3% | MCF7 breast 27.4% | HCT-116 colon 15.6% | HCC-2998 colon 104% | KM12 colon 31.4%

COc1ccc(OC)c([C@H]2c3[nH]c4ccccc4c3C[C@H]3C(=O)N(CCCCCCC(=O)NO)CC(=O)N23)c1
inactive: T-47D breast 65% | BT-549 breast 107% | MDA-MB-435 melanoma 85% | SW-620 colon 72.5% | MCF7 breast 72.2% | HCT-116 colon 66.8% | HCC-2998 colon 99.9% | KM12 colon 91.7%

CCOC(=O)c1c(Nc2ccccc2)nn2c(-c3ccc(Br)cc3)ccnc12
inactive: T-47D breast 41.3% | BT-549 breast 104% | MDA-MB-435 melanoma 80.3% | SW-620 colon 78.4% | MCF7 breast 80.9% | HCT-116 colon 42.5% | HCC-2998 colon 87.1% | KM12 colon 78.3%

COC(=O)[C@@]1(C)CC[C@]2(C)CC[C@]3(C)C(=CC(=O)[C@@H]4[C@@]5(C)Cc6c(n(CC#CCN7CCN(C)CC7)c7ccccc67)C(C)(C)[C@@H]5CC[C@]43C)[C@@H]2C1
active: SW-620 colon -63.4% | MCF7 breast -32.4% | HCT-116 colon -28.7%
inactive: T-47D breast 84.8% | BT-549 breast 90.5% | MDA-MB-435 melanoma 40.3% | HCC-2998 colon 94.8% | KM12 colon 52.8%

ClC(Cl)c1nc(-c2cccs2)n2nc(-c3ccccc3)cc2n1
inactive: BT-549 breast 87.4%
active: T-47D breast 2.65% | MDA-MB-435 melanoma -9.17% | SW-620 colon -1.61% | MCF7 breast -4.41% | HCT-116 colon -23.7% | HCC-2998 colon -71.3% | KM12 colon -36.4%

N=c1c2cc(-c3ccccc3)oc2ncn1/N=C/c1ccccc1
active: MDA-MB-435 melanoma 7.67%
inactive: T-47D breast 94% | BT-549 breast 92.1% | SW-620 colon 60.1% | MCF7 breast 50.4% | HCT-116 colon 65% | HCC-2998 colon 99% | KM12 colon 59%

COc1cc2c3c(n(CCCN4CCCCC4)c(=O)c2cc1OC)-c1cc2c(cc1C3=O)OCO2
active: T-47D breast -64.6% | BT-549 breast -59.7% | MDA-MB-435 melanoma -81.4% | SW-620 colon -92.5% | MCF7 breast -75.5% | HCT-116 colon -71.9% | HCC-2998 colon -86.8% | KM12 colon -85.4%

O=C(Nc1ccccc1)Nc1nc2ccc([N+](=O)[O-])cc2s1
inactive: SW-620 colon 11.5% | HCC-2998 colon 10.8%
active: T-47D breast -14.3% | BT-549 breast -11.8% | MDA-MB-435 melanoma 2.4% | MCF7 breast 2.9% | HCT-116 colon 4.52% | KM12 colon 3.66%

COc1cc(-c2nc(SCc3ccc(C)cc3)[nH]c(=O)c2C#N)ccc1OCc1ccccc1
inactive: T-47D breast 109% | BT-549 breast 156% | MDA-MB-435 melanoma 98.2% | SW-620 colon 107% | MCF7 breast 94.5% | HCT-116 colon 112% | HCC-2998 colon 117% | KM12 colon 102%

COc1cc(NC2=C(Cl)C(=O)c3nc(C)ccc3C2=O)cc(OC)c1
inactive: BT-549 breast 24.1% | HCC-2998 colon 14.4% | KM12 colon 39.3%
active: T-47D breast -56% | MDA-MB-435 melanoma -87.4% | SW-620 colon -90.2% | MCF7 breast -51.7% | HCT-116 colon -97.8%

C=CCn1c(SCC(=O)Nc2cccc(C(=O)/C=C/c3ccccc3Cl)c2)nc2ccccc2c1=O
active: HCT-116 colon -86.9%
inactive: T-47D breast 74.5% | BT-549 breast 99.7% | MDA-MB-435 melanoma 89.1% | SW-620 colon 67.2% | MCF7 breast 24.4% | HCC-2998 colon 100% | KM12 colon 80.2%

COc1ccc(-c2ccnc3c(C#N)c(Nc4ccccc4)nn23)cc1OC
inactive: T-47D breast 80.5% | BT-549 breast 86.1% | MDA-MB-435 melanoma 103% | SW-620 colon 90% | MCF7 breast 90.2% | HCT-116 colon 87.5% | HCC-2998 colon 99.1% | KM12 colon 96.6%

NC(=O)c1c(NC(=O)c2cccc(C(F)(F)F)c2F)sc2c1CCC(=O)C2
inactive: T-47D breast 11.8% | BT-549 breast 11.4% | MDA-MB-435 melanoma 12.3% | HCC-2998 colon 44.1%
active: SW-620 colon 2.94% | MCF7 breast 6.11% | HCT-116 colon 7.49% | KM12 colon 7.39%

O=C1CSC(=O)N1Cc1cc2ccccc2nc1Cl
inactive: T-47D breast 92.5% | BT-549 breast 95.6% | MDA-MB-435 melanoma 99.3% | SW-620 colon 103% | MCF7 breast 92.5% | HCT-116 colon 106% | HCC-2998 colon 105% | KM12 colon 101%

CC(C)Sc1nc(NC2CC2)c(C#N)c(-c2ccccc2)n1
inactive: T-47D breast 83.5% | BT-549 breast 105% | MDA-MB-435 melanoma 88.1% | SW-620 colon 82.6% | MCF7 breast 73.7% | HCT-116 colon 53.2% | HCC-2998 colon 89.9% | KM12 colon 97.5%

NCCN1CCN(c2nc(-c3ccccc3)nc3nc(-c4ccccc4)oc23)CC1
active: T-47D breast -16.2% | MDA-MB-435 melanoma -77.6% | SW-620 colon -55% | MCF7 breast -88.3% | HCT-116 colon -82.2% | HCC-2998 colon -14.4% | KM12 colon -55.4%
inactive: BT-549 breast 92.5%

N/C(=N\c1nc2c(Cl)cccc2s1)C(Cl)(Cl)Cl
inactive: T-47D breast 42.4% | BT-549 breast 111% | MDA-MB-435 melanoma 89.1% | SW-620 colon 82.5% | MCF7 breast 49.3% | HCT-116 colon 69.7% | HCC-2998 colon 72.9% | KM12 colon 41.5%

CCCCOc1ccc(S(=O)(=O)N2CCN(c3nccc(N4CCOCC4)n3)CC2)cc1
inactive: T-47D breast 69% | BT-549 breast 13% | MDA-MB-435 melanoma 14.5% | SW-620 colon 34.8% | MCF7 breast 87.5% | HCT-116 colon 12.6% | HCC-2998 colon 33.8% | KM12 colon 16%

Cc1cn(-c2cc(NC(=O)c3cncc(C#Cc4cnc5ccc(O[C@H]6CCOC6)nn45)c3)cc(C(F)(F)F)c2)cn1
inactive: T-47D breast 98.2% | BT-549 breast 181% | MDA-MB-435 melanoma 76.5% | SW-620 colon 58.9% | MCF7 breast 44.6% | HCT-116 colon 44.2% | HCC-2998 colon 84.7% | KM12 colon 21.9%

COc1cc(O)c2c(c1)[C@H]1O[C@@H]1C[C@H](O)[C@H](O)C(=O)/C=C\C[C@H](C)OC2=O
active: BT-549 breast 2.6%
inactive: T-47D breast 30.1% | MDA-MB-435 melanoma 19.2% | SW-620 colon 21.8% | MCF7 breast 43.3% | HCT-116 colon 27.7% | HCC-2998 colon 65.1% | KM12 colon 90.4%

Cc1cc(=O)n2nc(-c3c[nH]c4ccccc34)sc2n1
inactive: T-47D breast 92.2% | BT-549 breast 108% | MDA-MB-435 melanoma 103% | SW-620 colon 94.4% | MCF7 breast 73.2% | HCT-116 colon 109% | HCC-2998 colon 107% | KM12 colon 101%

C=CCn1c(SCC(=O)Nc2cccc(C(=O)/C=C/c3ccccc3)c2)nc2ccccc2c1=O
active: HCT-116 colon -3.91%
inactive: T-47D breast 78.4% | BT-549 breast 107% | MDA-MB-435 melanoma 82.9% | SW-620 colon 12.2% | MCF7 breast 18.3% | HCC-2998 colon 96% | KM12 colon 57.5%

Cc1cccc(NC(c2cc3cccc4ccc5cccc2c5c43)c2nnnn2C(C)(C)C)c1C (stereo not drawn)
inactive: T-47D breast 68.4% | BT-549 breast 99.2% | MDA-MB-435 melanoma 93% | SW-620 colon 93.7% | MCF7 breast 66.9% | HCT-116 colon 70.5% | HCC-2998 colon 99.6% | KM12 colon 95.8%
